Test [1] is described as follows: ATG_E_Box_CIS: Attagene CIS-FACTORIAL HepG2 Assay for human Enhancer Box (E-box) (AID 2282936). The note with it: HepG2 E-box cis-reporter transcription, actives raise or lower the signal. The procedure, abridged: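 E-box-driven reporter transcripts measured in transiently transfected HepG2 after 24 h exposure: RNA reverse-transcribed, PCR-amplified, fluorescently labelled, digested and resolved by capillary electrophoresis. Gain or loss relative to DMSO.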

Test [2] can be described thus: ATG_M_61_CIS: Attagene CIS-FACTORIAL HepG2 Assay for M61 Transcription Factor (Internal Marker) (AID 2282937). The note with it: HepG2 Attagene CIS-FACTORIAL M61 internal marker reporter; actives raise or lower the signal. The procedure, abridged:
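Human liver HepG2, transient MRTU transfection (cis promoter elements), 24 h compound. Total RNA → oligo(dT) RT → PCR → FAM label → HpaI → CE. Internal background marker; bidirectional fitting, DMSO = baseline.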

The nature of test [3]: ATG_EGR_CIS: Attagene CIS-FACTORIAL HepG2 Assay for human Early Growth Response 1 (EGR1) (AID 2282938). The note with it: HepG2 Attagene CIS-FACTORIAL EGR reporter mRNA; actives raise or lower the signal. In short, it runs like this:
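Transient transfection of human HepG2 with multiple cis-regulated reporter units, chemical exposure 24 h, total RNA isolated. Reverse transcription, PCR, fluorescent labelling and capillary electrophoresis quantify reporter transcripts; activity fitted bidirectionally against DMSO.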

A short description of test [4]: ATG_M_19_CIS: Attagene CIS-FACTORIAL HepG2 Assay for M19 Transcription Factor (Internal Marker) (AID 2282939). The note with it: HepG2 Attagene CIS-FACTORIAL M19 internal marker reporter; actives raise or lower the signal. In short, it runs like this:
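HepG2 cells transiently transfected with cis-regulated multiplexed reporter units, dosed 24 h. Reporter mRNA quantified by RT-PCR and capillary electrophoresis; internal background marker fitted bidirectionally versus DMSO.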

Test [5] can be described thus: ATG_ERE_CIS: Attagene CIS-FACTORIAL HepG2 Assay for Estrogen Response Element (ERE) (AID 2282940). The note with it: HepG2 ERE cis-reporter, Attagene RNA transcript; actives raise or lower the signal. The procedure, abridged:
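HepG2 cells transiently transfected with multiplexed cis-element reporter units, measuring endogenous transcription factor activity; ERE reporter mRNA quantified after 24 h exposure by RT-PCR, fluorescent labelling, HpaI digestion and capillary electrophoresis. Bidirectional change versus DMSO.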

Test [6] in a line: ATG_Ets_CIS: Attagene CIS-FACTORIAL HepG2 Assay for human Erythroblast Transformation Specific (ETS) (AID 2282941). The note with it: HepG2 ETS cis-reporter transcription, actives raise or lower the signal. The procedure, abridged:
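Multiplexed reporter transcript profiling: HepG2, 24 h treatment, total RNA to cDNA, PCR, 6-FAM labelling, HpaI cut, capillary electrophoresis. Gain- or loss-of-signal fitted against DMSO.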

Test [7] deals with Hepatocyte nuclear factor 3-beta (Homo sapiens) (UniProt Q9Y261). As to the kind of experiment: ATG_FoxA2_CIS: Attagene CIS-FACTORIAL HepG2 Assay for human Forkhead box A2 (FOXA2) (AID 2282942). The note with it: HepG2 cis-reporter transcription factor activity, 24 h; actives raise or lower the signal. The procedure, abridged:
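Transient MRTU transfection of HepG2 liver cells; 24 h treatment; total RNA → oligo(dT) RT → PCR → FAM primer extension → HpaI cut → CE. Bidirectional fit vs DMSO.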

Test [8] is described as follows: ATG_FoxO_CIS: Attagene CIS-FACTORIAL HepG2 Assay for human Forkhead box O (FoxO) (AID 2282943). The note with it: HepG2 Attagene cis-reporter, FoxO element, mRNA; actives raise or lower the signal. In short, it runs like this: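 Human hepatoma HepG2 cells carry transiently introduced reporter transcription units controlled by cis promoter elements. Chemical treatment lasted 24 h, and mRNA signal was compared with DMSO.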

A short description of test [9]: ATG_GATA_CIS: Attagene CIS-FACTORIAL HepG2 Assay for human GATA Binding Protein (AID 2282944). The note with it: HepG2 GATA cis-element reporter, Attagene multiplex mRNA; actives raise or lower the signal. In short, it runs like this: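 HepG2 cells transiently transfected with multiplexed cis-element reporter units measure endogenous GATA activity; after 24 h compound exposure, reporter mRNA quantified by RT-PCR and capillary electrophoresis. Changes fitted in both directions vs DMSO.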

A short description of test [10]: ATG_GLI_CIS: Attagene CIS-FACTORIAL HepG2 Assay for human Zinc Finger Protein GLI1 (AID 2282945). The following applies: HepG2, Attagene cis-factorial reporter mRNA, GLI element; actives raise or lower the signal. The procedure, abridged: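 Bidirectional curve fits relative to DMSO, using reporter mRNA levels from RT-PCR plus capillary electrophoresis. Cells were HepG2 transiently carrying cis-regulated reporter constructs, harvested 24 h after dosing.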

The target of test [11] is Bile acid receptor (Homo sapiens) (UniProt Q96RI1). Briefly: ATG_IR1_CIS: Attagene CIS-FACTORIAL HepG2 Assay for human Nuclear Receptor Subfamily 1 Group H Member 4 (NR1H4), IR1 submotif (AID 2282946). The note with it: IR1 reporter transcription, actives raise or lower the signal. In short, it runs like this: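 HepG2 cells transiently transfected with multiplexed cis-element reporter units read endogenous transcription factor activity. After 24 h compound exposure, reporter mRNA was quantified by RT-PCR, fluorescent labelling, HpaI digestion and capillary electrophoresis; bidirectional fitting versus DMSO baseline.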

Test [12] is described as follows: ATG_ISRE_CIS: Attagene CIS-FACTORIAL HepG2 Assay for human Interferon Regulatory Factor 1 (IRF1) binding to an Interferon-Stimulated Response Element (ISRE) (AID 2282948). The note with it: HepG2 ISRE cis-reporter (Attagene), mRNA transcription readout; actives raise or lower the signal. The procedure, abridged: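 Signal reflects induction or loss of ISRE-linked reporter mRNA in transiently transfected HepG2 cells after a 24 h treatment, detected by fluorescent RT-PCR fragments on capillary electrophoresis and normalised to DMSO.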

A short description of test [13]: ATG_M_32_CIS: Attagene CIS-FACTORIAL HepG2 Assay for M32 Transcription Factor (Internal Marker) (AID 2282949).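 Further: background control marker of the multiplexed CIS panel rather than a real target.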 The note with it: HepG2 Attagene cis-factorial M32 reporter, mRNA; actives raise or lower the signal. In short, it runs like this: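 HepG2 human liver cells transiently transfected with cis-promoter-driven multiple reporter transcription units, dosed 24 h. Reporter mRNA quantified by RT-PCR, FAM-labelled primer extension, HpaI digest and capillary electrophoresis; bidirectional fit versus DMSO baseline.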

A short description of test [14]: ATG_M_06_CIS: Attagene CIS-FACTORIAL HepG2 Assay for M06 Transcription Factor (Internal Marker) (AID 2282950). The following applies: HepG2 Attagene CIS-FACTORIAL M06 internal marker reporter; actives raise or lower the signal. The procedure, abridged: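 Internal background marker within multiplexed cis-reporter HepG2 system. Cells transiently transfected, dosed 24 h; reporter mRNA measured by RT-PCR, HpaI digestion and capillary electrophoresis. Bidirectional fit relative to DMSO.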

Test [15] deals with Hepatocyte nuclear factor 6 (Homo sapiens) (UniProt Q9UBC0). Briefly: ATG_HNF6_CIS: Attagene CIS-FACTORIAL HepG2 Assay for human Hepatocyte Nuclear Factor 6 (HNF6) (AID 2282952). The following applies: HepG2 Attagene cis-factorial HNF6 reporter transcription; actives raise or lower the signal. The procedure, abridged:
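Endogenous factor activity read in transiently transfected HepG2 via promoter-regulated reporter transcripts. RNA harvested 24 h post-dosing, reverse-transcribed, PCR-amplified, FAM-labelled, HpaI-digested and resolved by capillary electrophoresis; fitted in both directions against DMSO.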

For test [16], the target named is Heat shock factor protein 1 (Homo sapiens) (UniProt Q00613). As to the kind of experiment: ATG_HSE_CIS: Attagene CIS-FACTORIAL HepG2 Assay for human Heat Shock Transcription Factor 1 (HSE) (AID 2282953). The following applies: HepG2 HSE cis-reporter, Attagene RNA transcription; actives raise or lower the signal. In short, it runs like this:
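HepG2 cells transfected with cis-promoter reporter units sensing endogenous transcription factor activity; reporter mRNA quantified 24 h post-dose by RT-PCR and capillary electrophoresis of 6-FAM-labelled products. Bidirectional fitting against DMSO.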

The nature of test [17]: ATG_MRE_CIS: Attagene CIS-FACTORIAL HepG2 Assay for human Metal Responsive Element (MRE) (AID 2282954). The following applies: HepG2 MRE cis-reporter transcription, Attagene multiplex; actives raise or lower the signal. The procedure, abridged:
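Endogenous MRE-dependent transcription read as reporter mRNA in transiently transfected human HepG2 cells at 24 h. RNA reverse-transcribed, PCR-amplified, labelled and resolved by capillary electrophoresis; gain or loss relative to DMSO.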

The nature of test [18]: ATG_PBREM_CIS: Attagene CIS-FACTORIAL HepG2 Assay for human Phenobarbital-responsive Enhancer Module (PBREM) (AID 2282955). The note with it: HepG2 PBREM cis-reporter, Attagene multiplexed transcription; actives raise or lower the signal. The procedure, abridged:
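Endogenous transcription factors in human liver HepG2 cells drive a PBREM cis-element reporter, whose transcript level after 24 h treatment is quantified by RT-PCR with capillary electrophoresis; activity fitted in both directions against DMSO.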

Test [19] in a line: ATG_GRE_CIS: Attagene CIS-FACTORIAL HepG2 Assay for human Glucocorticoid Response Elements (GRE) (AID 2282947). The following applies: HepG2 GRE cis-reporter, Attagene multiplex mRNA; actives raise or lower the signal. In short, it runs like this:
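Reporter transcripts read by RT-PCR with capillary electrophoresis fluorescence after a 24 h chemical exposure of HepG2 cells transiently transfected with multiple cis-element reporter units. Gain or loss fitted against DMSO.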

Test [20] deals with Hypoxia-inducible factor 1-alpha (Homo sapiens) (UniProt Q16665). Briefly: ATG_HIF1a_CIS: Attagene CIS-FACTORIAL HepG2 Assay for human Hypoxia Inducible Factor 1 (HIF1A) (AID 2282951). The following applies: HepG2 Attagene cis-factorial HIF1a reporter transcription; actives raise or lower the signal. In short, it runs like this:
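Transient MRTU transfection of human HepG2 liver cells, 24 h compound treatment, then total RNA isolation, oligo(dT) reverse transcription, PCR amplification, fluorescent labelling and capillary electrophoresis of reporter fragments. Gain or loss relative to DMSO.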

One may read the AC50 as the midpoint of the concentration-response curve, whichever way the signal moves.

The source made the active and inactive calls. How the source made its calls: active means hit-call score of the fitted dose curve at least 0.9, where 1 is the maximum; inactive means score below 0.9.

Sequence of Heat shock factor protein 1 (Homo sapiens) (Q00613 whole entry, looked up): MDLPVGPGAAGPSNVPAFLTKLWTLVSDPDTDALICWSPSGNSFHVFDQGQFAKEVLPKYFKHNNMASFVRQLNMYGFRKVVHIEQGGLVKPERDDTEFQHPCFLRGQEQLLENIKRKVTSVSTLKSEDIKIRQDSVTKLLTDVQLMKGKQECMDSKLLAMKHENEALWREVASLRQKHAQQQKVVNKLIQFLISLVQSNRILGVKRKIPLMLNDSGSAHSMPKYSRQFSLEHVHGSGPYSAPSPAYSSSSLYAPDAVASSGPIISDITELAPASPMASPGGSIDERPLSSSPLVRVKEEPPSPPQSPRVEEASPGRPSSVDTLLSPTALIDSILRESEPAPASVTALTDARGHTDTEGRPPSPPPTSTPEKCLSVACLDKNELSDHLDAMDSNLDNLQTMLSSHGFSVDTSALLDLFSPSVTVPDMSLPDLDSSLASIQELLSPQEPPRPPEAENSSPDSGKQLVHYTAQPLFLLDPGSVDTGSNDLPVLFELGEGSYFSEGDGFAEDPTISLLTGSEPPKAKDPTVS
Sequence of Hepatocyte nuclear factor 3-beta (Homo sapiens) (Q9Y261 whole entry, looked up): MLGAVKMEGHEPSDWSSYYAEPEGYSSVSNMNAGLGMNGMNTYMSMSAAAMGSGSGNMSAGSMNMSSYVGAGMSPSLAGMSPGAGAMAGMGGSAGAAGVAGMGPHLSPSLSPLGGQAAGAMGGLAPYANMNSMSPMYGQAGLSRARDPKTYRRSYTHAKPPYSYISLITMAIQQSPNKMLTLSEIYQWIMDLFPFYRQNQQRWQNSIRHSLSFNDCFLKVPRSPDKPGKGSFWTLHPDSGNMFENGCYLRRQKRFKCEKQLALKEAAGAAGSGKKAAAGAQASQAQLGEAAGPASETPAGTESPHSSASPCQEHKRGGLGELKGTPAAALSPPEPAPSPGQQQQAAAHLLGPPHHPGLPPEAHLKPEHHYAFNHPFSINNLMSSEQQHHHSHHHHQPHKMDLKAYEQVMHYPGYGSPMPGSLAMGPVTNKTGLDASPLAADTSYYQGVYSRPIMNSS
Sequence of Bile acid receptor (Homo sapiens) (Q96RI1 whole entry, looked up): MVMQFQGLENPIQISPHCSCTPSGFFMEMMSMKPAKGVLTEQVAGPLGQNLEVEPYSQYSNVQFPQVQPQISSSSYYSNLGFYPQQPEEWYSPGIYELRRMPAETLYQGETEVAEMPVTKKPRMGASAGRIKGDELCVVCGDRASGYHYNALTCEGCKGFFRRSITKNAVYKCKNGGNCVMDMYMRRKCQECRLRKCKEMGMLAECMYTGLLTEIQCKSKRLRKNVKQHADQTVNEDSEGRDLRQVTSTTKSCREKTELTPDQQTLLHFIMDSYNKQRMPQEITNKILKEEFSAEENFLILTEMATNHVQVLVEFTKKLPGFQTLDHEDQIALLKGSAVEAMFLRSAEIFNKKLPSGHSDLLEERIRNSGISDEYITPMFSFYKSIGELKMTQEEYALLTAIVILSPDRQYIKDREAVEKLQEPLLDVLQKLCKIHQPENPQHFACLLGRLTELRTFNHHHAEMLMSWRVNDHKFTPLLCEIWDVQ
Sequence of Hepatocyte nuclear factor 6 (Homo sapiens) (Q9UBC0 whole entry, looked up): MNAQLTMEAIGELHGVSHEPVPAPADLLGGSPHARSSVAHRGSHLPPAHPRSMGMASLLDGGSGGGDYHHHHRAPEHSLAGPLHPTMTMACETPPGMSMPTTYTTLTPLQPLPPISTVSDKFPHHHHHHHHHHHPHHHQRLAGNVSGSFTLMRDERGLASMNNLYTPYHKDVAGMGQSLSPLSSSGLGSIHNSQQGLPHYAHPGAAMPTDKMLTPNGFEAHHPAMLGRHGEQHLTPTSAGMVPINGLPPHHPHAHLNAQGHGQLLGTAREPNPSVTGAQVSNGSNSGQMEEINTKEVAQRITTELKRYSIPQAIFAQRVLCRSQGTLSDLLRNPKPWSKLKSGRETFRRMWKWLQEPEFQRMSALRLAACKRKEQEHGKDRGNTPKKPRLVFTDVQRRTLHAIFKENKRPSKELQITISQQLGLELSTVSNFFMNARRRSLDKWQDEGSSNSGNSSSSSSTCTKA
Sequence of Hypoxia-inducible factor 1-alpha (Homo sapiens) (Q16665 whole entry, looked up, the tested form may be a part): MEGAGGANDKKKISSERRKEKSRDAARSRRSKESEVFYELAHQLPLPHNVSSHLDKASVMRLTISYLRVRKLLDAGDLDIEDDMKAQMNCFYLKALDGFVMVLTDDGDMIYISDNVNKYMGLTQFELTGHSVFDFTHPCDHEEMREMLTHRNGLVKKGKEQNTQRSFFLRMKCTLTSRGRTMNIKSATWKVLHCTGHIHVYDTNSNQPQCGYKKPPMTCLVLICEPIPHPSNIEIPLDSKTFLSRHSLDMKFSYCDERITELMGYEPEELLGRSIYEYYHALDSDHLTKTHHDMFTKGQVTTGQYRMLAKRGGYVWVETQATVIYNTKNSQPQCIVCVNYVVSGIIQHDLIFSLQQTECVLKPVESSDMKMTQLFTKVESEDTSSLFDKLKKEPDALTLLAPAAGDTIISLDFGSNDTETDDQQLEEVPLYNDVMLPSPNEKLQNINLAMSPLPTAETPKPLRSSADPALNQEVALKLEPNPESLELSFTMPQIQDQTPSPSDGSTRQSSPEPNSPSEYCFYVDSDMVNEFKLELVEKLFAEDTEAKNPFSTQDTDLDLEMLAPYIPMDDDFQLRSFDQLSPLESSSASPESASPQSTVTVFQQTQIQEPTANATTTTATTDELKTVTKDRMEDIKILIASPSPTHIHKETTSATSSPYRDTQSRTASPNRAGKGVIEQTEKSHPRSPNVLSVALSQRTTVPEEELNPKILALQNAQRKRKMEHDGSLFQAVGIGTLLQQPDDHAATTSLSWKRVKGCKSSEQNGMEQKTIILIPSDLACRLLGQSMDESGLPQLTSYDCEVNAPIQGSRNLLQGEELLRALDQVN

As to `O=Nc1ccc(Nc2ccccc2)cc1`, the AC50 in test [1] was 9.04 µM (active); in [3] it was 37.7 µM (active); in [7], 47.9 µM (active); in [10] it was 55 µM (active); in [11] it was 13.7 µM (active); in test [12] it was 25.4 µM (active). The AC50 is 25.2 µM (active) in [15], 27.8 µM (active) in test [16], 20 µM (active) in test [17] and 59.3 µM (active) in test [18]. The outcome in test [2], in test [4], in test [5], in test [6], in test [8] and in [9] was inactive. Also, the result in test [13] and in test [14] was inactive.
`CCCC(=O)C(C)=O`: the outcome in test [1], in [2], in test [3], in [4], in [5] and in [6] was inactive. Also, the compound was classed as inactive in [7], in test [8], in [9], in test [10], in test [11] and in test [19]. Also, the result in [12], in test [13], in [14], in test [20], in test [15] and in test [16] was inactive. Moreover, the compound was called inactive in [17] and in test [18].
Take `O=C1O[C@@H]2[C@@H](O)[C@H](O)O[C@@H]2[C@H]1O`: the outcome in [1], in test [2], in test [3], in test [4], in test [5] and in test [6] was inactive. For the same compound, the compound was called inactive in [7], in [8], in test [9], in test [10], in [11] and in [19]. In addition, the outcome in test [12], in [13], in test [20], in test [15], in [16] and in test [17] was inactive. Further, the result in test [18] was inactive.
In the case of `COc1cc2ncnc(Nc3cccc(Cl)c3)c2cc1OC`, the outcome in [1], in [2], in test [4], in test [5], in test [6] and in test [7] was inactive. For the same compound, the result in test [8], in test [9], in [10], in [11], in [13] and in test [14] was inactive. The compound was called inactive in [15] and in [16]. Also, the concentration at half-maximal activity (AC50) is 19.5 µM (active) in test [3], 5.56 µM (active) in test [12], 11.4 µM (active) in test [20] and 20.1 µM (active) in test [17].

Values taken from PubChem BioAssay (EPA / NIEHS).
